Assay outcomes deposited in PubChem BioAssay by National Center for Advancing Translational Sciences (NCATS).
uPA generation – blocks generation of uPA at the cell surface; AID 540303; Potency, µM (titrated, usually from 38.3 µM), for the others: top-dose activity change, negative = inhibition, actives largely listed as inhibitors; cell surface uPA generation assay, qHTS; hit rate 0.31% among 330,000; active = well fitted inhibition curve with a large enough effect; inconclusive = small, poorly fitted or top-dose-only effect; inactive = no such curve, though single readings can be large or run the other way; tested in mouse RAW 264.7 cells; also: potency is read from the fitted curve at half-maximal effect; % is scaled to controls: 0 for no effect and ±100 for the full control effect; nearly all actives have a fitted effect of over 55% in size
SW480 rerep – inducers of DNA re-replication in SW480 colon cancer cells; hit rate 1.8% among 340,000; Potency, µM (series often up to 46.1 µM), inactives show at the highest dose re-replication activation, hits mostly activators; SW480 DNA re-replication, Hoechst DNA content imaging, 48 h; AID 624297; also: potency is read from the fitted curve at half-maximal effect; % of control where 0% means no effect; nearly all actives have a fitted effect of over 55% in size
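Cells (250 per well) received 23 nL compound or DMSO by pin tool and were kept 48 hr at 37 C, 5% CO2. Nuclei were then stained with Hoechst for 40 min and scanned for DNA content.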
MCF10A rereplic – DNA re-replication induction in MCF 10a cells; MCF 10A DNA re-replication, Hoechst nuclear intensity, 48 h; Potency, µM (highest dose often 46.1 µM), without a hit: at the highest dose activity, positive = re-replication, actives largely listed as activators; hit rate 2.9% among 350,000; AID 624296; also: potency is read from the fitted curve at half-maximal effect; % of control where 0% means no effect; nearly all actives have a fitted effect of over 50% in size
Giardia killer – kills Giardia lamblia; Giardia lamblia trophozoite viability; activity change, % at 7.66 µM, hits read low; hit rate 0.15% among 340,000; AID 540267; in the data active = activity change below about -80%; inconclusive = between about -30% and that limit;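 also: parasites exposed to compound for two days anaerobically before the ATP read; % is scaled to controls: 0 for no effect and ±100 for the full control effect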
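Viability, read as ATP luminescence: trophozoites at 100 cells/well, compound added, 48 hrs anaerobic at 37 deg C, then 15-30 min room-temperature development before reading.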
* marks the source's active call; other numbers are inactive results. Shown are actives, neighbours in structure and some others; about 4.3% of the full set was active somewhere. Unless noted, calls follow the shape of the dose curve; as a rule, active = well fitted activation curve with a large enough effect; inconclusive = small, poorly fitted or top-dose-only effect; inactive = no such curve, though single readings can be large or run the other way.

What do the screens show for `CCNC(=O)COC(=O)c1cc(C)n(-c2ccccc2)c1C`?
uPA generation: 5%; SW480 rerep: inconclusive; MCF10A rereplic: 13%; Giardia killer: 14

How did O=C(CCN1C(=O)/C(=C\c2ccccc2)SC1=S)N1CCOCC1 do in these assays?
uPA generation: -1%; SW480 rerep: -24%; MCF10A rereplic: 11%; Giardia killer: 2

Results for COc1cc(/C=C/C(=O)OCc2cn3cc(Cl)ccc3n2)ccc1O ?
uPA generation: inconclusive; SW480 rerep: inconclusive; MCF10A rereplic: 10µM*; Giardia killer: -1

How did COc1ccc2c(c1)C=C(CN1CCC(CO)(CCc3ccccc3)CC1)CO2 do in these assays?
uPA generation: -3%; SW480 rerep: inconclusive; MCF10A rereplic: inconclusive; Giardia killer: 7

How did O=S(=O)(c1ccc(Cl)cc1)N1CN(CC2CCCO2)c2nc3ccccc3nc21 (stereo unspecified) do in these assays?
uPA generation: -4%; SW480 rerep: -15%; MCF10A rereplic: 4%; Giardia killer: -4

How did COc1ccccc1-c1oc2ccccc2c1C#CC(C)(C)O do in these assays?
uPA generation: -5%; SW480 rerep: -9%; MCF10A rereplic: -5%; Giardia killer: -5

Results for CCCN(CC(=O)Nc1ccccc1OC)CC(=O)c1c(N)n(Cc2ccccc2)c(=O)n(C)c1=O ?
uPA generation: inconclusive; SW480 rerep: -8%; MCF10A rereplic: -1%; Giardia killer: inconclusive

How did C=CCn1c2ccccc2c(=O)c2cc(C#Cc3cc(OC)cc(OC)c3)ccc21 do in these assays?
uPA generation: 9%; SW480 rerep: 6.5µM*; MCF10A rereplic: inconclusive; Giardia killer: -14

Results for C/C(=N\NC(=O)c1ccc(CN2CCc3ccccc3C2)cc1)c1ccccc1O ?
uPA generation: -10%; SW480 rerep: 21µM*; MCF10A rereplic: 23µM*; Giardia killer: 0

Results for O=[N+]([O-])c1ccc(/C=N/Nc2nc(-c3ccccc3)c3cc(Br)ccc3n2)o1 ?
uPA generation: 2%; SW480 rerep: 0%; MCF10A rereplic: 2%; Giardia killer: -91*

How did CC1(C)CN(C(=S)Nc2ccc(F)cc2F)C1=O do in these assays?
uPA generation: 4%; SW480 rerep: -20%; MCF10A rereplic: 1%; Giardia killer: -7

How did COC(=O)C(=Cc1ccc(OCc2ccc([N+](=O)[O-])cc2)c(OC)c1)C(=O)OC do in these assays?
uPA generation: -12%; SW480 rerep: 25%; MCF10A rereplic: 1.5µM*; Giardia killer: -5

Results for COc1cccc(C(=O)NCC(=O)N2CCC3(CC2)NCCc2[nH]cnc23)c1OC ?
uPA generation: 3%; SW480 rerep: -7%; MCF10A rereplic: 7%; Giardia killer: -7

What do the screens show for `COc1ccc(C2=[N+](C)CCn3cccc32)c(OC)c1`?
uPA generation: -5%; SW480 rerep: 0.52µM*; MCF10A rereplic: inconclusive; Giardia killer: 8

Results for Cc1ccc(NC(=S)N(CCN(C)C)Cc2cc3cccc(C)c3[nH]c2=O)cc1 ?
uPA generation: -5%; SW480 rerep: 21µM*; MCF10A rereplic: inconclusive; Giardia killer: 10

Results for Cc1ccc(-c2cc3nc(C)cc(NCc4ccco4)n3n2)cc1 ?
uPA generation: -26%; SW480 rerep: inconclusive; MCF10A rereplic: 5.2µM*; Giardia killer: -20

What do the screens show for `O=C(O)CC1(CC(=O)NCc2ccc(Cl)cc2)CCCCC1`?
uPA generation: -1%; SW480 rerep: 2%; MCF10A rereplic: 21µM*; Giardia killer: -23

What do the screens show for `Cc1onc(-c2ccccc2Cl)c1C(=O)OCN1C(=O)c2ccccc2C1=O`?
uPA generation: 5%; SW480 rerep: -5%; MCF10A rereplic: 0%; Giardia killer: 1

How did Cc1cc(C)c(NC(=O)COC(=O)c2ccc([N+](=O)[O-])s2)c(C)c1 do in these assays?
uPA generation: 4%; SW480 rerep: -63%; MCF10A rereplic: 5%; Giardia killer: 0

How did C=CCNC(=O)c1ccc(N(Cc2ccc(Cl)cc2)S(C)(=O)=O)cc1 do in these assays?
uPA generation: -12%; SW480 rerep: -2%; MCF10A rereplic: 7%; Giardia killer: -9

How did Cc1ccccc1CS(=O)(=O)c1cnc2ccccc2n1 do in these assays?
uPA generation: -14%; SW480 rerep: inconclusive; MCF10A rereplic: 18µM*; Giardia killer: -3

How did CC(=O)Cn1ncc(Br)c(Br)c1=O do in these assays?
uPA generation: -14%; SW480 rerep: 3.7µM*; MCF10A rereplic: 2.1µM*; Giardia killer: 7

Results for CN1CCN(C(=O)CCCOc2cc(=O)n(C)c3ccccc23)CC1 ?
uPA generation: -12%; SW480 rerep: -4%; MCF10A rereplic: 3%; Giardia killer: 31

Results for Cc1ccc(CNC(=O)COC(=O)Cc2ccc(-c3ccccc3)cc2)cc1 ?
uPA generation: 3%; SW480 rerep: inconclusive; MCF10A rereplic: inconclusive; Giardia killer: 7

How did CN(CC(=O)Nc1ccccc1Oc1ccccc1)Cc1ccccc1F do in these assays?
uPA generation: -4%; SW480 rerep: 7%; MCF10A rereplic: 8.2µM*; Giardia killer: -13

How did N=c1c(C(=O)NC2CCCCC2)cc2c(=O)n3ccccc3nc2n1CC1CCCO1 (stereo unspecified) do in these assays?
uPA generation: 1%; SW480 rerep: 18µM*; MCF10A rereplic: inconclusive; Giardia killer: -8

What do the screens show for `O=C(CNC(=O)c1ccccc1F)NCC(c1cccs1)N1CCOCC1` (stereo unspecified)?
uPA generation: -22%; SW480 rerep: -3%; MCF10A rereplic: 9%; Giardia killer: 0

How did COc1cc(C(c2c(C)[nH][nH]c2=O)c2c(C)[nH][nH]c2=O)ccc1OC(=O)c1cccc([N+](=O)[O-])c1 do in these assays?
uPA generation: -2%; SW480 rerep: -11%; MCF10A rereplic: -4%; Giardia killer: -4

How did Cc1nn(Cc2cccc(C(=O)NC34CC5CC(CC(C5)C3)C4)c2)c(C)c1Br do in these assays?
uPA generation: -4%; SW480 rerep: 7%; MCF10A rereplic: 9.2µM*; Giardia killer: -2

Results for CCN(CC)CCOC(=O)c1ccc(NC(=O)c2cn(-c3ccccc3)nc2-c2cccs2)cc1 ?
uPA generation: -3%; SW480 rerep: -8%; MCF10A rereplic: 21µM*; Giardia killer: 4

What do the screens show for `COC(C/C=C/C(=O)[C@H](C)OCc1ccccc1)OC`?
uPA generation: 11µM*; SW480 rerep: inconclusive; MCF10A rereplic: inconclusive; Giardia killer: 3

Results for COc1ccc(-c2cc(C(=O)Nc3ccc(S(N)(=O)=O)cc3)c3ccccc3n2)cc1OC ?
uPA generation: 6%; SW480 rerep: 5.8µM*; MCF10A rereplic: 8.2µM*; Giardia killer: -8

Results for Cc1ccc(CSc2nc3c(c(SCC(=O)O)n2)CCCC3)cc1 ?
uPA generation: -2%; SW480 rerep: -4%; MCF10A rereplic: 11%; Giardia killer: -9

Results for O=C(O)c1c(Cl)cccc1Nc1ccccc1 ?
uPA generation: -3%; SW480 rerep: inconclusive; MCF10A rereplic: inconclusive; Giardia killer: -9

What do the screens show for `CCn1ncc(Br)c1C(=O)Nc1ccc(-c2ccno2)cc1`?
uPA generation: 2%; SW480 rerep: 4%; MCF10A rereplic: inconclusive; Giardia killer: -11

How did Cc1cccc(NC(NC(=O)c2ccccc2[N+](=O)[O-])C(Cl)(Cl)Cl)c1 (stereo unspecified) do in these assays?
uPA generation: -2%; SW480 rerep: 4%; MCF10A rereplic: -3%; Giardia killer: -22
